Experimental data from the supplement of paper PMC10849652.
About 8,800 targets were measured; listed, in parts, are those with a hit and a random draw of the rest. About 0.5% of all pairs of compound and target were hits.

What was measured:
Experiment in all cases: log2 fold change, soluble protein after heating vs DMSO (PISA); higher = thermal stabilisation; K562 lysate, 10 uM; active = over 0.2 and 3.5 SD of the protein, either way, in both replicates (recomputed)
[1] = compound: C1=CC=C(C=C1)[C@H](COC2=CC3=C(C=C2)NC(=O)N3)NC(=O)C4=CC=CN(C4=O)CC5=CC(=C(C=C5)F)F
Summary of the method: (§1)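 Log-two fold change in thermal stability relative to solvent controls is reported from duplicates. For each sample, crude K562 extract from dounce-homogenised pellets in PBS pH 7.4 with 1 mM MgCl2, at 1 mg/mL protein, was treated with 10 μM compound for 30 min. Aliquots heated for 3 min across 48°C-58°C were pooled, brought to 0.5% NP-40 at 4°C and cleared at 21,000xg for 90 min. The supernatant was quantified by TMTpro 16plex LC-MS/MS with channel sums equalised.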

[2] = compound: CC1=C(SC2=C1C(=N[C@H](C3=NN=C(N32)C)CC(=O)N)C4=CC=C(C=C4)Cl)C
Summary of the method: as §1

[3] = compound: c1ccc([C@@H]2C[C@H]2NC2CCNCC2)cc1
Summary of the method: as §1

[4] = compound: CC1=C2C(=CC=C1)N=C(N(C2=O)C3=CC=CC=C3C)CN4C=NC5=C(N=CN=C54)N
Summary of the method: as §1

[5] = compound: Cc1sc2c(c1C)C(c1ccc(Cl)cc1)=N[C@@H](CC(=O)OC(C)(C)C)c1nnc(C)n1-2
Summary of the method: as §1

IRAK-1-4 Inhibitor I = compound: C1COCCN1CCN2C3=CC=CC=C3N=C2NC(=O)C4=CC(=CC=C4)[N+](=O)[O-] [IRAK-1-4 Inhibitor I]
Summary of the method: as §1

Measured: log2 fold change

CASC1 (UniProt Q6TDU7)
inactive: [1] -0.256 | [2] 0.037 | [3] 0.046

C1orf131 isoform 5 (UniProt Q8NDD1)
Sequence of UniProt Q8NDD1 (Q8NDD1 whole entry, looked up): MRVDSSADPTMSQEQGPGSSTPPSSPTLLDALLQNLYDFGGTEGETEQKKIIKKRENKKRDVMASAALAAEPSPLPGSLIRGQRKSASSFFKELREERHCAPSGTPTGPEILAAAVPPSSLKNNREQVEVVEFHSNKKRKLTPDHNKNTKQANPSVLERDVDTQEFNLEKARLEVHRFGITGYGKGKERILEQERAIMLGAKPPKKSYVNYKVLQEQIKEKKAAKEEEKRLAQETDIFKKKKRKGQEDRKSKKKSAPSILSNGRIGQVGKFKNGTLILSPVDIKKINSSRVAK
inactive: [4] 0.096 | [5] -0.009 | [3] -0.108

CEP295 isoform 3 (UniProt Q9C0D2)
inactive: [1] -0.154 | [2] 0.045 | [3] 0.024

CDK11A (UniProt Q9UQ88)
Sequence of UniProt Q9UQ88 (Q9UQ88 whole entry, looked up): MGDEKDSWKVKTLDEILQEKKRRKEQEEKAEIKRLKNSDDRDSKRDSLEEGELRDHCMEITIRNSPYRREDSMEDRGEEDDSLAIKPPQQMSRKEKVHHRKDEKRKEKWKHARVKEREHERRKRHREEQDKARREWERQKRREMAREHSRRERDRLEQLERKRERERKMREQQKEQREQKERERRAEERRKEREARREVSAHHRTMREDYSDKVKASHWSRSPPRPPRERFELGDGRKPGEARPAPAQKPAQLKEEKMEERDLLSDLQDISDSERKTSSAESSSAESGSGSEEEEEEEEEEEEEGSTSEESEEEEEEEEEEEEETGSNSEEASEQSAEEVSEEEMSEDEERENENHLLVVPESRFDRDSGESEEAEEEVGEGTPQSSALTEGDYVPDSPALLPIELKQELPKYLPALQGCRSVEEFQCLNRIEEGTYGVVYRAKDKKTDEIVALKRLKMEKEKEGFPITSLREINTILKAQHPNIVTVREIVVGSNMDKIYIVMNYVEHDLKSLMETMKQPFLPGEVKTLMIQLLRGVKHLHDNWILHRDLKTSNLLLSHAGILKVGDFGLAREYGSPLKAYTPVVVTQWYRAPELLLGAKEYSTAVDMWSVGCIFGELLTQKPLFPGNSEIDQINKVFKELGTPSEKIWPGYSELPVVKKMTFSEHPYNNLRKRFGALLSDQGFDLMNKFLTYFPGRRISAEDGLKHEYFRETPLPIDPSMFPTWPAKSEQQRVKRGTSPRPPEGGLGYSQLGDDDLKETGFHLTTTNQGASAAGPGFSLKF
inactive: [1] -0.046 | [2] 0.025 | [5] 0.091 | [3] 0

BCORL1 isoform 3 (UniProt Q5H9F3)
Sequence of UniProt Q5H9F3 (Q5H9F3 whole entry, looked up): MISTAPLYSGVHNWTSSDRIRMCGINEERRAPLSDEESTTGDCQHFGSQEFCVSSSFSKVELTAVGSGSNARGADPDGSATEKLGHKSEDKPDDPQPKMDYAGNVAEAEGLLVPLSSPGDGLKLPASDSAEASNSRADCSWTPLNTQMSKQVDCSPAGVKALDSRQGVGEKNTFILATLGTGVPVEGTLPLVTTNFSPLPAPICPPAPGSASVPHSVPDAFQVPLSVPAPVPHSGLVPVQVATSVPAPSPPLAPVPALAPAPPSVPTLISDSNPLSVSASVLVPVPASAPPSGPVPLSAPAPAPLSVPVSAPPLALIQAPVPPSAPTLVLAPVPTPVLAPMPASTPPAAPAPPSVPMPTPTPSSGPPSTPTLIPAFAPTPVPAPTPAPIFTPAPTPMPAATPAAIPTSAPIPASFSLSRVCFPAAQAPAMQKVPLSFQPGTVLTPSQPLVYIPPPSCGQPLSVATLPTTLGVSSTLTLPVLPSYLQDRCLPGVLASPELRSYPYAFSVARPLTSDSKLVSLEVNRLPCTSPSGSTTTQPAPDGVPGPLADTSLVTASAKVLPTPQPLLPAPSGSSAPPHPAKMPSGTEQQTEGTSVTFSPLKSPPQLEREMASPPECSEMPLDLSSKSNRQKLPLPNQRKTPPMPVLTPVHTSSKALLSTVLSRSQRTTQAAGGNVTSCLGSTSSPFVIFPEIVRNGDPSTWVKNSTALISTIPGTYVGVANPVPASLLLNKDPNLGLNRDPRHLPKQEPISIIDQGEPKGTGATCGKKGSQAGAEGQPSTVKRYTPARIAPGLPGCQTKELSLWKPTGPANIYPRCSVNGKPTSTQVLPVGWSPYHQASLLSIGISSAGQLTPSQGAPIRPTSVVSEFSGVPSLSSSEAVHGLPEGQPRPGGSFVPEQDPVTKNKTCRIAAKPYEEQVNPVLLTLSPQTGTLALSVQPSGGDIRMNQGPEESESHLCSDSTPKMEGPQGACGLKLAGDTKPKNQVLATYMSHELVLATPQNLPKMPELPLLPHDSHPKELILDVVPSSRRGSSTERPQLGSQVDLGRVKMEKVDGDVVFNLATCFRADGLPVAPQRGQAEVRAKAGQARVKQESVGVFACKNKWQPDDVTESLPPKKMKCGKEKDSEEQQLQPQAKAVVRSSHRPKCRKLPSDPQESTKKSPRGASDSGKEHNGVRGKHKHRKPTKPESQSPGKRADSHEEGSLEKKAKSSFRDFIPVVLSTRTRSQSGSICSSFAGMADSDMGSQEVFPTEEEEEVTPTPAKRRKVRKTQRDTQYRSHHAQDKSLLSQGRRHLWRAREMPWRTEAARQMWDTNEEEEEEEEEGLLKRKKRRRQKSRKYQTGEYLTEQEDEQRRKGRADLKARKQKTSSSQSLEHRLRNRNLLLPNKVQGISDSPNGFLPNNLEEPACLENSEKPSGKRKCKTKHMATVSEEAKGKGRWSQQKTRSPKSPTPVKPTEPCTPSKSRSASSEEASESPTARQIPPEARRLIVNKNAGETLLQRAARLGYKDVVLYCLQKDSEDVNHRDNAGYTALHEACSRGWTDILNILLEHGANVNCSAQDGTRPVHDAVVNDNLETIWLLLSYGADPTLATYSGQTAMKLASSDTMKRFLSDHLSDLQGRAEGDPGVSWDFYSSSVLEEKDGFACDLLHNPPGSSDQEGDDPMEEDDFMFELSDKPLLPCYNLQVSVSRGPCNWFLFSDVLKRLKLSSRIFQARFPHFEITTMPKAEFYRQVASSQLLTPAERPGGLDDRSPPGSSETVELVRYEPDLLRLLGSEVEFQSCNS
inactive: IRAK-1-4 Inhibitor I -0.141 | [4] 0.029 | [5] 0 | [3] -0.382

CCND3 (UniProt P30281)
Sequence of UniProt P30281 (P30281 whole entry, looked up): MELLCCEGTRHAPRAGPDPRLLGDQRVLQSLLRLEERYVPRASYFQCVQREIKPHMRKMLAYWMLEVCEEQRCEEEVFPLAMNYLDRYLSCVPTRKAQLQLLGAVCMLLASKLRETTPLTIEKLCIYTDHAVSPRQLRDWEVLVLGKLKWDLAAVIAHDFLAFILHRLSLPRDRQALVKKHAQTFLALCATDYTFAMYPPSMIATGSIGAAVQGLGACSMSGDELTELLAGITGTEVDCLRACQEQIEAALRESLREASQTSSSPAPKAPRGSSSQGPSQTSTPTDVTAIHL
inactive: [1] 0.043 | [2] 0.051 | [5] 0.036 | [3] -0.023

ATF7IP2 (UniProt Q5U623)
Sequence of UniProt Q5U623 (Q5U623 whole entry, looked up): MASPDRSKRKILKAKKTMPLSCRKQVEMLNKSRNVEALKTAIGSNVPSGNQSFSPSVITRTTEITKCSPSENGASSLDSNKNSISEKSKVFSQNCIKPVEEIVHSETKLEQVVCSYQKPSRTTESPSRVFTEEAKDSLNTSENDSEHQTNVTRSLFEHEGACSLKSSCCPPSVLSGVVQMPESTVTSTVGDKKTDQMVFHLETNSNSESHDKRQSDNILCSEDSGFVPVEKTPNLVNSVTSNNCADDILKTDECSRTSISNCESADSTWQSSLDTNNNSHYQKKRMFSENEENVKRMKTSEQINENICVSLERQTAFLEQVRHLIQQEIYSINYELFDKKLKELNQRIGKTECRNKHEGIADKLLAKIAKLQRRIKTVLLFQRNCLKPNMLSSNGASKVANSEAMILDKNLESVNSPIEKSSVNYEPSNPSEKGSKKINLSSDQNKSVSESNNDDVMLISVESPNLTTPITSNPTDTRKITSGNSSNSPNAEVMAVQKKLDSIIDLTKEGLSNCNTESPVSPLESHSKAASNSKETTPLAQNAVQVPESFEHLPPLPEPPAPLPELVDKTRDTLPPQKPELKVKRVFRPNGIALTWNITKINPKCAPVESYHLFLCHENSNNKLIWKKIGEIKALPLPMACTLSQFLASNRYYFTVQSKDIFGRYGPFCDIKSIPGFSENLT
inactive: [1] 0.162 | [2] 0.01 | [4] 0.101 | [3] 0.017

BRAF, A0A2R8Y8E0
inactive: [4] -0.13

C6orf120 (UniProt Q7Z4R8)
inactive: [1] -0.101 | [2] -0.015 | [5] -0.131 | [3] 0.137

BBS7 (UniProt Q8IWZ6)
Sequence of UniProt Q8IWZ6 (Q8IWZ6 whole entry, looked up): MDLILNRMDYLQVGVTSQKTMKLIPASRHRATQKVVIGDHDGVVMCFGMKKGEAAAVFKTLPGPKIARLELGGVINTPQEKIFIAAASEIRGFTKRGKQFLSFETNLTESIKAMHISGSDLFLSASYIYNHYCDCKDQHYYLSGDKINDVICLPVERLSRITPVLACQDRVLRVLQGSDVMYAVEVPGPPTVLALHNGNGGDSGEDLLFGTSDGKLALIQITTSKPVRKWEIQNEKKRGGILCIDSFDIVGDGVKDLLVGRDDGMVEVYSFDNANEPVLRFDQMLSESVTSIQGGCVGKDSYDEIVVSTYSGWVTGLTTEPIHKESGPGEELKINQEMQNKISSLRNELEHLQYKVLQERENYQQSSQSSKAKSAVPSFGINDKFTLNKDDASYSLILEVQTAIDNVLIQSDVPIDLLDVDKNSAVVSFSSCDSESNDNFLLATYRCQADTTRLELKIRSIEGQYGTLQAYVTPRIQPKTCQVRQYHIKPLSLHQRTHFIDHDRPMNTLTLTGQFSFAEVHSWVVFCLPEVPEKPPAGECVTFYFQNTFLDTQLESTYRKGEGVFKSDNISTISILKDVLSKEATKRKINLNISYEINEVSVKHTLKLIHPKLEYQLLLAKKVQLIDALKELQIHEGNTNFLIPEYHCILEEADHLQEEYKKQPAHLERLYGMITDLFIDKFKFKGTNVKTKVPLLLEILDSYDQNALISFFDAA
inactive: [4] 0.035 | [5] -0.358 | [3] 0.181

ATE1 (UniProt O95260)
Sequence of UniProt O95260 (O95260 whole entry, looked up): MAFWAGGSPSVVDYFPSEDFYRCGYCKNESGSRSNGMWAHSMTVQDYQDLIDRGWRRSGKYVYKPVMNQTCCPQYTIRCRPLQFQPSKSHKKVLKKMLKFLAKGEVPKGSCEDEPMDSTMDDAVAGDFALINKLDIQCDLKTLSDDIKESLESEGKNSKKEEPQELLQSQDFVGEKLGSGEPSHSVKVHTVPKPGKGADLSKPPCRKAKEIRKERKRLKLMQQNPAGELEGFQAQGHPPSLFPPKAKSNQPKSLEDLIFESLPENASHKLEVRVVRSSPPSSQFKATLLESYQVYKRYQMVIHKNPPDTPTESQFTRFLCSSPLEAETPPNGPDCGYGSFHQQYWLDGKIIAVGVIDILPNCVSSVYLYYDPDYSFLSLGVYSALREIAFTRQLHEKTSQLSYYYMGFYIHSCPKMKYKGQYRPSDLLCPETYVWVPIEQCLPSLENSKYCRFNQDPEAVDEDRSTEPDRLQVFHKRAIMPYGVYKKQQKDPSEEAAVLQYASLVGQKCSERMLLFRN
inactive: [1] 0 | [2] 0.07 | [3] -0.125

C15orf39 (UniProt Q6ZRI6)
inactive: [1] -0.095 | [2] 0.049 | [5] 0.032 | [3] 0.161

CHD9 (UniProt Q3L8U1)
inactive: [4] -0.074 | [5] 0.236 | [3] 0.232
